# This is a sample that favours compounds with a hit; in the whole collection about 14% have one here.
# LASV entry inh: blocks Lassa virus binding to or entry into cells; Lassa virus pseudotype entry inhibition, cell reporter; Potency, µM (series often up to 37.9 µM), actives largely listed as inhibitors; actives 1.2% (n = 300,000); AID 540256; calls by dose curve; tested in HEK293 cells; also: nearly all actives have a fitted effect of over 50% in size
# Pf growth 96h: P. falciparum growth inhibition at 96 hour, primary screen for plastid delayed-death inhibitors | P. falciparum luciferase reporter growth, 96 h | Potency, µM (series often up to 28.7 µM), actives largely listed as inhibitors | actives 6.9% (n = 320,000) | AID 504834
#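 Luminescence readout: decreased luciferase signal marks inhibited growth of reporter-expressing P. falciparum in infected red cells (2% hematocrit, 0.05% parasitemia final), exposed to compound two generations (96 h, 37 C, 5% CO2).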
# Pf growth 48h: inhibits P. falciparum growth in the first generation, 48 h; actives 5.9% (n = 310,000); Potency, µM (titrated, usually from 28.7 µM), hits mostly inhibitors; P. falciparum luciferase growth in erythrocytes, 48 h
#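 Luminescence readout; reporter = integrated firefly luciferase in P. falciparum. RBC culture at 2% hematocrit, 0.1% parasitemia final, 37 C/5% CO2; decreased signal taken as growth inhibition.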
# HCV inh: HCV inhibition; Huh7.5.1 HCVcc-Cre infection, luciferase reporter, 44 h; Potency, µM (titrated, usually from 41.8 µM), usual class: inhibitors; AID 651820; actives 3.4% (n = 340,000)
#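 Whole-lifecycle infectious HCVcc-Cre system; cells 1,000/well, compound then virus (~0.5 moi) added 4 h after plating, 44 h culture. Luciferase read 15 sec following 15 min substrate incubation, room temp.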
# Marburg entry inh: inhibitors of Marburg virus binding or cell entry. actives 1.8% (n = 300,000). Marburg virus pseudotyped entry inhibition, cell reporter. Potency, µM (highest dose often 37.8 µM), hits mostly inhibitors; calls by dose curve; tested in HEK293 cells
# HCMV inh: blocks human cytomegalovirus replication; HFF cells, HCMV-luciferase reporter, 72 h; hits give low values; activity change, negative = inhibition, % at 57.5 µM; actives 4.5% (n = 410,000); AID 1259415; in the data active = activity change below about -60%; inconclusive = no clear call, values can overlap the other calls; inactive = above about -39%
#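 Human foreskin fibroblasts infected with luciferase-reporter HCMV at MOI 1 PFU/cell, compounds at two doses. Luciferase measured 72 h post infection; normalized to buffer-only basal and Salinomycin (10uM) controls.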
# A number is an active result; – = inactive; ? = inconclusive; · = not tested or not shown; [ ] = another dose, or the depositor's remark. Unless noted, calls follow the shape of the dose curve; as a rule, active = well fitted inhibition curve with a large enough effect; inconclusive = small, poorly fitted or top-dose-only effect, or another doubt; inactive = no such curve, though single readings can be large or run the other way.
SMILES,LASV entry inh,Pf growth 96h,Pf growth 48h,HCV inh,Marburg entry inh,HCMV inh
Cc1occc1C(=O)N/N=C/c1ccc(OCc2ccccc2)cc1,·,10.4µM,?,?,·,–
CCOC(=O)c1cc(-c2ccc(C)cc2)n(CCC(=O)N2CCN(c3ccccn3)CC2)c1C,16µM,?,?,?,21µM,–
O=C1CN(C(=O)CSc2nc(-c3ccccc3)cs2)c2ccccc2N1,?,?,–,?,?,-61
COc1ccc(C2CC(c3c(-c4ccccc4)c4cc(Cl)ccc4[nH]c3=O)=NN2S(C)(=O)=O)cc1OC (configuration not stated),–,?,10µM,?,?,–
CCN(CC)C(=O)C1=C(C)N(Cc2ccccc2)C(=O)C(CC(=O)NC2CCCC2)C1 (configuration not stated),·,·,·,·,·,–
Clc1ccc(C2[C@H]3CN(Cc4ccc(-c5ccccc5)cc4)[C@H](c4ccccc4)C34CC2(c2ccccc2)C4)cn1 (some centres not stated),·,–,?,–,·,–
COc1ccc(CN(Cc2cccnc2)C(=S)NCCc2ccccc2)cc1OC,–,15µM,?,–,–,–
CC1(C)c2ccccc2N2CCC(=O)NC21/C=C/c1ccco1 (configuration not stated),–,10.4µM,?,–,–,–
CCOC(=O)c1c(NC(=O)c2cc(=O)c3cc(C)ccc3o2)sc2c1CCCC2,?,·,·,·,–,–
CC(C)(C)c1ccc(OCc2ccc(C(=O)N/N=C3\CC4CC=CC34)cc2)cc1 (configuration not stated),–,–,–,?,–,-68.2
COc1cc(OC)cc(C(=O)N2CCC(n3c(C)nc4cc(F)ccc43)CC2)c1,–,13µM,·,–,–,–
C[C@@]12C(=O)Nc3cc(Cl)ccc3C(=O)N1[C@H]1c3ccccc3OC[C@@H]1[C@@H]2c1ccccc1,·,9.28µM,?,?,·,·
COc1ccc(NC(=O)CN(C)C(=O)C2=NN(c3ccccc3)C(=O)CC2)cc1,·,–,?,–,·,–
COc1ccc(S[C@]2(c3nc(C)no3)CC(=O)N(c3ccc(OC)cc3)[C@@H]2c2ccc(OC)cc2)cc1,·,·,·,·,·,–
Cn1c(CNC(=O)CSc2nc(-c3ccccc3F)nc3cc(=O)[nH]n23)nc2ccccc21,–,·,·,·,·,–
CC(C)COc1ccc(-c2nnc(-c3ccco3)o2)cc1,7.3µM,?,–,?,?,–
C=CC(=O)N1C/C(=C/c2ccc(Cl)cc2)C(=O)/C(=C\c2ccc(Cl)cc2)C1,2.2µM,·,·,4.5µM,?,-100
O=C(Nc1ccc(-c2nc3cccnc3s2)cc1)c1ccc(Cl)nc1,–,–,–,?,–,–
CCNc1nc(NCC)n2c(SC(C)C(=O)c3ccc(C)cc3)nnc2n1 (configuration not stated),–,?,?,?,12µM,?
CC(=O)Nc1ccc(NC(=O)c2ccc3c(c2)N(Cc2cccc(Cl)c2)C(=O)c2ccccc2S3=O)cc1 (configuration not stated),?,·,·,·,·,-95
CCCC(=O)NC(=S)Nc1ccc(S(=O)(=O)N2CCc3ccccc32)cc1,?,·,·,–,?,–
CCc1ccc(NC(=O)CSc2nc(C)cs2)cc1,·,·,·,·,·,–
O=C(c1ccc(CSc2nc3ccncc3n2Cc2ccc(F)cc2)cc1)N1CCCCCC1,–,·,·,·,–,–
CC(C)(CN1CCN(Cc2ccccc2)CC1)NS(=O)(=O)c1ccccc1,–,–,–,–,?,–
COc1ccc(C=NNC(=S)NN=Cc2ccc(OC)c(OC)c2)cc1OC,?,·,·,–,?,-102
SMILES,LASV entry inh,Pf growth 96h,Pf growth 48h,HCV inh,Marburg entry inh,HCMV inh
COc1ccc(N2CC(NC(=O)/C=C\c3ccccc3)CC2=O)cc1OC (configuration not stated),–,·,·,·,·,–
O=C(Nc1cccc([N+](=O)[O-])c1)c1ccc(CN2CCOCC2)cc1,?,12µM,–,?,–,–
CN(C)/C=C/C(=O)c1ccc(N2CCN(c3ncc(C(F)(F)F)cc3Cl)CC2)cc1,?,?,·,?,?,-108
CCOc1ccccc1N(CC(=O)NCC1CCCO1)C(=O)CNS(=O)(=O)c1ccccc1 (configuration not stated),–,15µM,–,–,–,-69
Nc1c(S(=O)(=O)O)cc(Nc2ccc(Nc3nc(Cl)nc(Nc4ccc(S(=O)(=O)O)cc4)n3)c(S(=O)(=O)O)c2)c2c1C(=O)c1ccccc1C2=O,?,·,·,·,14µM,·
CSc1ccc(CN2CCN(C(=O)c3ccc([N+](=O)[O-])cc3)CC2)cc1,?,–,–,?,?,-75
Cc1nc(SCC(N)=O)[nH]c(=O)c1Cc1ccc(OC(C)C)cc1,–,1.7µM,?,–,–,–
COc1ccc(C(=O)O)cc1S(=O)(=O)NCc1ccccn1,–,?,–[0.00184 µM],–,–,?
Nc1nc(-c2ccccc2)c(CCCOc2ccc(NC(=O)CBr)cc2)c(=O)[nH]1,–,·,·,–,–,–
O=C(Nc1cccc(Cl)c1)ON1CCCCC1,·,·,·,·,·,–
CCc1cccc(C)c1NC(=S)NCCc1c(C)[nH]c2ccc(C)cc12,?,14.7µM,?,35.5µM,?,-71.7
Cc1cc(N(CCCl)CCCl)ccc1/C=N/N=C(\N)c1cnccn1,?,·,·,?,2.2µM,–
COc1cccc(/C=C2\Oc3cc(OCC(=O)N4CCCCC4)ccc3C2=O)c1OC,?,?,?,?,–,–
O=C(CSc1nc2c([nH]c3ccccc32)c(=O)n1-c1ccccc1)NCc1ccc(F)cc1,?,·,·,·,·,–
O=C(CN1C(=O)S/C(=C\c2ccc(F)cc2)C1=O)Nc1cccc(S(=O)(=O)NCc2ccco2)c1,–,?,?,–,–,-98.5
C=CCN1CC[C@]23c4c5ccc(O)c4OC2C(=O)CC[C@@]3(O)C1C5 (some centres not stated),·,–,–,2.51µM,·,–
CCOCC(=O)Nc1ccc(-c2cn3c(C)csc3n2)cc1,–,·,·,·,·,?
CS(=O)(=O)NCCOc1ccc(S(=O)(=O)NCCOc2ccccc2)cc1,–,–,10.4µM,–,–,–
CC1(C)NC(=O)N(C[C@@H](O)Cn2nnc3ccccc32)C1=O,·,·,·,·,–,·
Cc1ccc(NC(=O)c2cc(S(=O)(=O)N3CCCCC3)c[nH]2)cc1Cl,·,·,·,·,·,–
O=Nc1c(-c2c(O)[nH]c3cc(Br)ccc23)[nH]c2ccccc12,?,4.7µM,4.1µM,5.6µM,?,-68
CC(=O)c1ccc(-c2cc([C@H]3[C@H]4C=CC[C@@H](C)[C@@H]4C(=O)N3Cc3ccccc3)ccc2F)cc1,·,?,12µM,–,·,–
CC(=O)Nc1cccc(NC(=O)c2cccc(S(=O)(=O)N3CCN(Cc4ccccc4)CC3)c2)c1,–,10.4µM,10.4µM,?,–,–
N=c1c2c(ncn1CCCO)Oc1ccc3ccccc3c1C2c1ccccc1 (configuration not stated),–,?,?,?,?,–

# Compound activity as filed in PubChem BioAssay.
